From PubChem
In the library only some 7.9% were active in any assay of this set; here they are far more common.
MITF inh: inhibitors of MITF, primary screen, MITF inhibitor project, cell-based, luminescence; TRPM1 promoter luciferase, 24 h; inhibition, % (no concentration beside the values); 37,000 compounds, 0.28% hits; in the data active = inhibition above about 85%; inconclusive = no clear call, values can overlap the other calls; inactive = below about 68%;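 note: human melanocyte line stably carrying TRPM1 promoter luciferase reporter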
Shh pathway inh: Hedgehog pathway signaling inhibitors, primary screen, luminescence, Shh-LIGHT2 cells, Gli-luciferase | Shh-LIGHT2 Gli-luciferase reporter, 30 h | inhibition, % (test concentration not listed) | 22,000 compounds, 2.1% hits | AID 2313, 2010;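 active = mean inhibition across valid replicates above about 65%, limit read from the data; inconclusive = mean under the limit, yet half or more replicates past it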;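 note: pathway switched on by Shh-conditioned medium diluted 1 in 25 in low serum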
NOMO-1 viab: NOMO-1 AML cell viability reduction, primary screen, STK33 inhibitor project, CellTiter-Glo luminescence; NOMO-1 AML viability, 72 h; inhibition, % (no concentration beside the values); 37,000 compounds, 7.5% hits; AID 2330, 2010; in the data active = inhibition above about 80%; inconclusive = no clear call, values can overlap the other calls
Numbers stand for hits; – = inactive; ? = inconclusive; · = not tested or not shown.

SMILES | MITF inh | Shh pathway inh | NOMO-1 viab
O=C(Nc1ccccc1C(F)(F)F)C1c2ccccc2Oc2ccccc21 | – | · | –
C[C@@H]1CN([C@H](C)CO)C(=O)Cc2cc(NC(=O)CCC(F)(F)F)ccc2O[C@@H]1CN(C)Cc1ccc(Cl)c(Cl)c1 | – | – | 116.0
CSc1ccccc1NC(=O)CN(C1CCCCC1)S(=O)(=O)c1ccc(F)cc1 | – | · | –
C[C@H](CO)N1C[C@H](C)[C@H](CN(C)Cc2ccc(C(F)(F)F)cc2)Oc2c(NC(=O)c3ccc(-c4nccs4)cc3)cccc2C1=O | – | – | 98
COc1ccc(NC(=O)N(C)C[C@@H]2Oc3ccc(NC(=O)CCCCCC(=O)Nc4ccccc4N)cc3CC(=O)N([C@H](C)CO)C[C@H]2C)cc1 | – | · | –
C=C(C(=O)O[C@H]1C/C=C(/C)C[C@H](O)[C@H]2[C@H](C)C(=O)O[C@@H]2/C=C\1C)[C@@H]1CCC(=C)[C@@H]2C[C@H](O[C@@H]3O[C@H](CO)[C@@H](O)[C@H](O)[C@H]3O)C(=C)[C@@H]2C1 | – | – | 118.4
COc1cc2ncnc(Nc3ccc(Cl)cc3F)c2cc1OC | – | – | ?
CC1CCC/C=C2\C(=O)C=CC3OC(/C=C/C=C/C=C/C(=O)O)=C(C(=O)O1)C23 (stereo not given) | – | – | 122
CC(=O)OC[C@]12[C@H](OC(C)=O)[C@@H](OC(C)=O)[C@@H]3[C@@H](OC(C)=O)[C@@]14O[C@@]3(C)COC(=O)c1cccnc1[C@H](C)[C@@H](C)C(=O)O[C@@H]([C@H](O)[C@@H]2OC(=O)c1ccccc1)[C@]4(C)O | · | – | ·
O=c1c(Cc2ccc(Br)cc2)csc2ccccc12 | – | – | –
Cc1nonc1OCCNc1ccc(C(F)(F)F)cc1[N+](=O)[O-] | – | · | –
C[C@@H]1CN([C@@H](C)CO)C(=O)c2cc(NC(=O)Nc3ccc4c(c3)OCO4)ccc2O[C@H]1CN(C)Cc1ccc(-c2ccccc2)cc1 | – | · | 116
Cc1cccc(OCC(=O)Nc2cccc(-c3nc4ccccc4s3)c2)c1 | – | · | –
COc1ccc(-c2[nH]nc(SC)c2C#N)cc1 | – | · | –
COc1ccc(OC)c(S(=O)(=O)c2ccc(Br)cc2)c1 | – | – | –
COc1ccc(CN(C)C[C@@H]2Oc3ccc(NC(=O)Nc4ccccc4)cc3C(=O)N([C@H](C)CO)C[C@H]2C)cc1 | – | – | –
O=C(/C=C/c1ccccc1)CC(O)CCc1ccccc1 (stereo not given) | – | – | –
Cc1ccc(S(=O)(=O)N(C)C[C@H]2Oc3c(NC(=O)Nc4ccc5c(c4)OCO5)cccc3C(=O)N([C@H](C)CO)C[C@H]2C)cc1 | – | – | –
C[C@H]1CN([C@@H](C)CO)C(=O)c2cccc(NC(=O)Nc3ccc(C(F)(F)F)cc3)c2O[C@H]1CN(C)C(=O)Nc1ccc(C(F)(F)F)cc1 | – | – | –
Cc1cc(C2(c3cc(C)c(N)c(C)c3)CCCCC2)cc(C)c1N | – | · | 122
C[C@H]1CN([C@@H](C)CO)C(=O)Cc2cc(NC(=O)C3CC3)ccc2O[C@H]1CN(C)C(=O)Nc1ccc2c(c1)OCO2 | – | – | –
O=S(=O)(c1cccc2c(I)cccc12)N1CCCNCC1 | – | ? | –
O=C(O)COc1cccc(-c2nc3ccccc3s2)c1 | 105 | · | –
COc1ccc(-c2nn(C)c(=O)c3ccccc23)cc1CNS(=O)(=O)c1ccc(Cl)cc1 | – | · | –
C[C@@H]1CN([C@@H](C)CO)C(=O)Cc2cc(NC(=O)Nc3ccc(C(F)(F)F)cc3)ccc2O[C@@H]1CN(C)Cc1ccc(C(=O)O)cc1 | – | – | –
SMILES | MITF inh | Shh pathway inh | NOMO-1 viab
COc1cccc([C@H]2C(C#N)=C(N)C(C#N)(C#N)C3=CCC(C)C[C@@H]32)c1 (stereo not given in full) | – | – | 127
O=C1C(c2c(O)[nH]c3ccccc23)=Nc2ccccc21 | – | – | –
O=C(Cn1cnc2ccccc2c1=O)Nc1ccccc1Br | – | · | –
O=C(OC[C@]12O[C@H]1[C@@H](O)[C@@H]1C=CO[C@@H](O[C@@H]3O[C@H](CO)[C@@H](O)[C@H](O)[C@H]3O)[C@@H]12)c1ccccc1 | – | – | –
C[C@@H]1CN([C@@H](C)CO)C(=O)c2cccc(NC(=O)C3CC3)c2O[C@H]1CN(C)Cc1ccc(Oc2ccccc2)cc1 | – | – | 100
Cc1ccc(-n2c(SCC(=O)Nc3cccc(C)c3C)nnc2-c2ccncc2)cc1C | – | · | –
CC(C)c1ccc(NCC(O)COc2ccc(Cl)c(Cl)c2)cc1 (stereo not given) | – | – | 116.6
COC(=O)C1=CO[C@@H](O[C@@H]2O[C@H](CO)[C@@H](O)[C@H](O)[C@H]2O)[C@H]2[C@@H]1C=CC21C=C(C(C)O)C(=O)O1 (stereo not given in full) | – | – | –
Cc1cc(Nc2ccc(F)cc2)nc(SCc2c(Cl)cccc2Cl)n1 | – | · | –
C[C@@H]1CN([C@H](C)CO)C(=O)c2cc(NS(=O)(=O)c3cccs3)ccc2O[C@@H]1CN(C)Cc1ccc(C(=O)Nc2ccccc2N)cc1 | – | · | 110
C[C@@H]1CN([C@@H](C)CO)C(=O)c2cccc(NC(=O)Nc3cccc4ccccc34)c2O[C@H]1CN(C)C(=O)Nc1ccccc1 | – | – | –
COc1cc(O)cc(OC)c1OC | – | ? | 107
CC(C)S(=O)(=O)c1csc(NC(=O)Nc2cc(C(F)(F)F)cc(C(F)(F)F)c2)c1Cl | – | 106.5 | 112.7
COc1ccc(CN2C(=O)C(O)(CC(=O)c3ccc4c(c3)CCCC4)c3ccccc32)cc1OC (stereo not given) | – | · | –
O=C(CSc1ncccc1C(=O)O)c1cccc([N+](=O)[O-])c1 | – | · | –
C[C@@H]1CN([C@@H](C)CO)C(=O)c2cccc(NC(=O)Nc3ccccc3)c2O[C@@H]1CN(C)C(=O)Nc1cccc2ccccc12 | – | ? | 106.4
C[C@@H]1CN([C@H](C)CO)C(=O)c2cccc(NC(=O)Nc3ccccc3)c2O[C@H]1CN(C)Cc1ccc(C(=O)O)cc1 | – | – | –
Cc1ccc(S(=O)(=O)Nc2cccc3c2O[C@H](CN(C)Cc2ccc(-c4ccccc4)cc2)[C@@H](C)CN([C@H](C)CO)C3=O)cc1 | – | – | –
COc1ccc(NC(=O)Nc2ccc3c(c2)C(=O)N([C@@H](C)CO)C[C@H](C)[C@H](CN(C)Cc2ccc(Cl)c(Cl)c2)O3)cc1 | – | – | 104
C[C@@H]1CCCCO[C@@H](CN(C)C(=O)Nc2ccc(C(F)(F)F)cc2)[C@@H](C)CN([C@H](C)CO)C(=O)c2cc(NS(=O)(=O)c3ccccc3)ccc2O1 | – | ? | –
COc1ccc(NC(=O)N(C)C[C@H]2Oc3c(NC(=O)Nc4ccc(C(F)(F)F)cc4)cccc3C(=O)N([C@@H](C)CO)C[C@H]2C)cc1 | – | – | 87.9
C[C@H](CO)N1C[C@H](C)[C@H](CN(C)S(=O)(=O)c2ccc(Cl)cc2)Oc2c(NC(=O)c3nc4ccccc4s3)cccc2C1=O | – | – | 93
C[C@@H]1CN([C@H](C)CO)C(=O)c2cccc(NC(=O)Nc3ccccc3)c2O[C@H]1CN(C)S(=O)(=O)c1ccc(F)cc1 | – | – | –
